We go through three compounds from ChEMBL document CHEMBL1961873, “Compounds: GSK PKIS; Assays: Nanosyn kinase panel” (2012).

As usually defined, the inhibition is the drop in the measured response relative to a control, in per cent.

In experiment [1] the target is T1, Serine/threonine-protein kinase Nek9 (Homo sapiens) (UniProt Q8TD19).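 Note: each value is a mean percent inhibition of NEK9.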
T1 sequence (whole entry): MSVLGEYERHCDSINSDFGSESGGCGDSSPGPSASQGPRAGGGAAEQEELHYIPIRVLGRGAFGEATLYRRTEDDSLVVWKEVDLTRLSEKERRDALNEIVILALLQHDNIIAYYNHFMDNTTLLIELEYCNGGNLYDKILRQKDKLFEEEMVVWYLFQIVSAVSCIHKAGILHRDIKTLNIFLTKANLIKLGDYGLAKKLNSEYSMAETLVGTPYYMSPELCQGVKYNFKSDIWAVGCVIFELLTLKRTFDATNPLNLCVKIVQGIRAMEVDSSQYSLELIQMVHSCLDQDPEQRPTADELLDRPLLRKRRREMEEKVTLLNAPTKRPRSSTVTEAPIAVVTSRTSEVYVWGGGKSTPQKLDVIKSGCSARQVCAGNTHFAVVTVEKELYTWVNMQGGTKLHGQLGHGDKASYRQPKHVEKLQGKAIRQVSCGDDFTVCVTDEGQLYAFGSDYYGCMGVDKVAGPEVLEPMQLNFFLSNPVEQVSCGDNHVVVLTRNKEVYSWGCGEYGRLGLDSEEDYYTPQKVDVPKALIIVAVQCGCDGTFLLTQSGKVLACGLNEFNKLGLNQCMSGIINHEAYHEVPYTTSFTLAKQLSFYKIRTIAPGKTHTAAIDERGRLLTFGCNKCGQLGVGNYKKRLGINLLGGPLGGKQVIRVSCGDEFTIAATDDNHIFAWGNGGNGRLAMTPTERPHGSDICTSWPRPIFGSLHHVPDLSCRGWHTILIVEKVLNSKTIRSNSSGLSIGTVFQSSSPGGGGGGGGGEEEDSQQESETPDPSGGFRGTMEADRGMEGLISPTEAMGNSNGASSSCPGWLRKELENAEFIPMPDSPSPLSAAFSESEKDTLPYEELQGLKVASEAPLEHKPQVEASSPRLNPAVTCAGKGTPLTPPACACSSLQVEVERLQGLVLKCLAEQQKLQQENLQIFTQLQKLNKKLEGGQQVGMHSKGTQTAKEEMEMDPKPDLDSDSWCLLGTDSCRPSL
The conditions noted are these: at 1 µM.

Experiment [2] has as its target Serine/threonine-protein kinase PLK1 (Homo sapiens) (UniProt P53350). The conditions noted are these: at 0.1 µM.
Experiment [3] has the same target. The note with it: at 1 µM.
Experiment [4] addresses T2, Dual specificity protein kinase TTK (Homo sapiens) (UniProt P33981).
T2 sequence (whole entry): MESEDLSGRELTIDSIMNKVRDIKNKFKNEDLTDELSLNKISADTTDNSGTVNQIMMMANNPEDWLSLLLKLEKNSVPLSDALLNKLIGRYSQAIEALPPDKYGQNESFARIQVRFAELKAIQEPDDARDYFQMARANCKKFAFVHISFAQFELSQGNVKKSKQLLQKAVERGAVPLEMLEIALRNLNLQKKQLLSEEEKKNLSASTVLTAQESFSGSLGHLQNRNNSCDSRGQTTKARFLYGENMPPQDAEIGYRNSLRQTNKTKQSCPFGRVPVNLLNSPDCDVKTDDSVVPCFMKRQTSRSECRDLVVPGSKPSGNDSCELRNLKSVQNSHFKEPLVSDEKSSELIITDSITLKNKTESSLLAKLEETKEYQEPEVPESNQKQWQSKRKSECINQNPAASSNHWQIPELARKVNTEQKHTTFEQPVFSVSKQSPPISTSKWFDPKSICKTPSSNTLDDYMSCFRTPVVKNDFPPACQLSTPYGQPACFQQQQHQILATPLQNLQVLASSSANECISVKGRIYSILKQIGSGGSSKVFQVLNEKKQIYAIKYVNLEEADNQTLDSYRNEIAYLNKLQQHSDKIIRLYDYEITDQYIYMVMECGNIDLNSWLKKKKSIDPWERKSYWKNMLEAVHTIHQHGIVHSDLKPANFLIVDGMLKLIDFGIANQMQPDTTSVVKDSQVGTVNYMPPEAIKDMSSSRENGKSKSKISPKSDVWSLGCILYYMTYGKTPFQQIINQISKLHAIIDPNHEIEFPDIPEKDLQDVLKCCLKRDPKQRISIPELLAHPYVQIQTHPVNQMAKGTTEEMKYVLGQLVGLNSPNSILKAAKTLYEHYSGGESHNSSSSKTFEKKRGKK
The conditions noted are these: at 0.1 µM.

The test system of experiment [5] is T3, Receptor-type tyrosine-protein kinase FLT3 (Homo sapiens), P36888 [D835Y].
T3 sequence (whole entry): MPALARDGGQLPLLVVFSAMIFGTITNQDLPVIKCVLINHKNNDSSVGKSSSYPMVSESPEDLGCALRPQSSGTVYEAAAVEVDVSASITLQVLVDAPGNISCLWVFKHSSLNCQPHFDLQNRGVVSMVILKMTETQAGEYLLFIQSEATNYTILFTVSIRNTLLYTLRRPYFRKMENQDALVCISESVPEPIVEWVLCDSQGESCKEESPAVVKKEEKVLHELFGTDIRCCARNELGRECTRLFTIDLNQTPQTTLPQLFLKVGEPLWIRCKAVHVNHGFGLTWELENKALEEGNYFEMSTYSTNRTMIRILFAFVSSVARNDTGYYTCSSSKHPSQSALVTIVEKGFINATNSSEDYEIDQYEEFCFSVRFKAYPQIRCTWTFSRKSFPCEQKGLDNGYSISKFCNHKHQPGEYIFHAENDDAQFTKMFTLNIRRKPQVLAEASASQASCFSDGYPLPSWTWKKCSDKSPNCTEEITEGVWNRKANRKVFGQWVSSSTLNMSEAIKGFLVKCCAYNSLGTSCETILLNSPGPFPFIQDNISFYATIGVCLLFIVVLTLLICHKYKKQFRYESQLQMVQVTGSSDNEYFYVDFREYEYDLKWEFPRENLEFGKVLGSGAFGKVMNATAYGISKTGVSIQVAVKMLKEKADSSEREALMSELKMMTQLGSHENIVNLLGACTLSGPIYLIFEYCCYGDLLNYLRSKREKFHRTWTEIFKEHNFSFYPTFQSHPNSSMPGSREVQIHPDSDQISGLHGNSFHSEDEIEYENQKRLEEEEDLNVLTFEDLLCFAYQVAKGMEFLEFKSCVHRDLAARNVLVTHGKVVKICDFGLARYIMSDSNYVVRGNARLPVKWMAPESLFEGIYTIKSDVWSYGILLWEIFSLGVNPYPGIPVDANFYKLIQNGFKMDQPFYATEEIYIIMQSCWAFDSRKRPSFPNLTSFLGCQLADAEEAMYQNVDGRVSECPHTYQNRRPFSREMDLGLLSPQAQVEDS
The note with it: at 1 µM.

The target of experiment [6] is Vascular endothelial growth factor receptor 3 (Homo sapiens) (UniProt P35916). The conditions noted are these: at 0.1 µM.
Experiment [7] has the same target. The note with it: at 1 µM.
The target in experiment [8] is Macrophage colony-stimulating factor 1 receptor (Homo sapiens) (UniProt P07333). The note with it: at 0.1 µM.
Experiment [9] shares this target. The conditions noted are these: at 1 µM.
The target of experiment [10] is Tyrosine-protein kinase Fyn (Homo sapiens) (UniProt P06241). The note with it: at 0.1 µM.
Experiment [11] shares this target. The note with it: at 1 µM.
Experiment [12] addresses Tyrosine-protein kinase HCK (Homo sapiens) (UniProt P08631). The note with it: at 0.1 µM.
Experiment [13] shares this target. The note with it: at 1 µM.
Experiment [14] addresses Insulin-like growth factor 1 receptor (Homo sapiens) (UniProt P08069). The conditions noted are these: at 0.1 µM.
Experiment [15] shares this target. The conditions noted are these: at 1 µM.
Experiment [16] has as its target Insulin receptor (Homo sapiens) (UniProt P06213). The conditions noted are these: at 0.1 µM.
Experiment [17] shares this target. The note with it: at 1 µM.
Experiment [18] has as its target Insulin receptor-related protein (Homo sapiens) (UniProt P14616). The conditions noted are these: at 0.1 µM.
Experiment [19] shares this target. The conditions noted are these: at 1 µM.
The target in experiment [20] is T4, Tyrosine-protein kinase ITK/TSK (Homo sapiens) (UniProt Q08881).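 Note: mean percent inhibition of ITK from the GSK PKIS screen.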
T4 sequence (whole entry): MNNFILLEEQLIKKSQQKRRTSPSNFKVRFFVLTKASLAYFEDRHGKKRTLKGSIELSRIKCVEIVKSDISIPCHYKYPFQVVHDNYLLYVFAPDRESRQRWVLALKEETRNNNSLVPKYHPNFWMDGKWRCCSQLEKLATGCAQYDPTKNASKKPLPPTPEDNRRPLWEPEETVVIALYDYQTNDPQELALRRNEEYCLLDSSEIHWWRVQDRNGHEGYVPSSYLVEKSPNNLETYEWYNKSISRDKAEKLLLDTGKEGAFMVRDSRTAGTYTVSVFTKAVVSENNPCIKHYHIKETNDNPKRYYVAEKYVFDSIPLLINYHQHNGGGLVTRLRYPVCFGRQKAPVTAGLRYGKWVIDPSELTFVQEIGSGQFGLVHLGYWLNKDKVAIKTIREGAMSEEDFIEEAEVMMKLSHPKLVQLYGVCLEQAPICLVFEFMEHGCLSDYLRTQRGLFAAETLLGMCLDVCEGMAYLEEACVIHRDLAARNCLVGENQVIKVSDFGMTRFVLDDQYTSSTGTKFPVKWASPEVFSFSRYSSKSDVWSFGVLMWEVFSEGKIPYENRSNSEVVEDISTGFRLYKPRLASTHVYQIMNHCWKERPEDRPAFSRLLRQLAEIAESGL
The conditions noted are these: at 0.1 µM.

Chain of Tyrosine-protein kinase HCK (Homo sapiens) (P08631 2-526 limits assumed): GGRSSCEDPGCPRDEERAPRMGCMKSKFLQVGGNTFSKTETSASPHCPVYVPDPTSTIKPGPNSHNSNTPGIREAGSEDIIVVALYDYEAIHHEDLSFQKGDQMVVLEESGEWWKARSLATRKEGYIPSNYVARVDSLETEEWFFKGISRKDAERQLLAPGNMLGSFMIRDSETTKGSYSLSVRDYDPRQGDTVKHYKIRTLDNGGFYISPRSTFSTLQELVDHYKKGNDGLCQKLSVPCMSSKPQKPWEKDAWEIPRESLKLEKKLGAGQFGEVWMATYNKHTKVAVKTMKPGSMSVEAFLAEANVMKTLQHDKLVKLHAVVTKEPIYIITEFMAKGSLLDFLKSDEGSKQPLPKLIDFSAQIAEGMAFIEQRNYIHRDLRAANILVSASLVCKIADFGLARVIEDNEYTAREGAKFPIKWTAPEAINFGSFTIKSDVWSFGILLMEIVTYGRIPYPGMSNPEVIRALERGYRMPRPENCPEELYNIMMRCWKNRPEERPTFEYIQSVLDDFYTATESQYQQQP
Chain of Insulin receptor (Homo sapiens) (P06213 28-758 limits assumed): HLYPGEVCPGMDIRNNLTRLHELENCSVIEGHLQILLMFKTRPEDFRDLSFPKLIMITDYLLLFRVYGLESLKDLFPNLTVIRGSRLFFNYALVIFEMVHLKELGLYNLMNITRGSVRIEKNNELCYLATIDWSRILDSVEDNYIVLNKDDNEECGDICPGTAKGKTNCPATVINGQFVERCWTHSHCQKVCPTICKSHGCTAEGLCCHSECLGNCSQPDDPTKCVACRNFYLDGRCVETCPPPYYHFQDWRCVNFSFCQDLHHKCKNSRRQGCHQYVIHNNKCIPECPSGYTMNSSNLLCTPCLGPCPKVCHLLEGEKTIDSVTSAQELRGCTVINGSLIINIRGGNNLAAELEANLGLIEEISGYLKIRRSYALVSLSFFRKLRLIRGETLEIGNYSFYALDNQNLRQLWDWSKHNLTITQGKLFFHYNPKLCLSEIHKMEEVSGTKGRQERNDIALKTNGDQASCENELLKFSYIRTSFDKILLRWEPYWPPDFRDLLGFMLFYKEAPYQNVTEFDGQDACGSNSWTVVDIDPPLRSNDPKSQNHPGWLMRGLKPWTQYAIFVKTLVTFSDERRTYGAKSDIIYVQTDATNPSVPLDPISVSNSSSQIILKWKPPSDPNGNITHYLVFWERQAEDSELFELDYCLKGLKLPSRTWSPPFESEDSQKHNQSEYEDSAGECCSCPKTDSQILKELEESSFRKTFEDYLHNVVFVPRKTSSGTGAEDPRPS
Chain of Insulin receptor (Homo sapiens) (P06213 763-1382 limits assumed): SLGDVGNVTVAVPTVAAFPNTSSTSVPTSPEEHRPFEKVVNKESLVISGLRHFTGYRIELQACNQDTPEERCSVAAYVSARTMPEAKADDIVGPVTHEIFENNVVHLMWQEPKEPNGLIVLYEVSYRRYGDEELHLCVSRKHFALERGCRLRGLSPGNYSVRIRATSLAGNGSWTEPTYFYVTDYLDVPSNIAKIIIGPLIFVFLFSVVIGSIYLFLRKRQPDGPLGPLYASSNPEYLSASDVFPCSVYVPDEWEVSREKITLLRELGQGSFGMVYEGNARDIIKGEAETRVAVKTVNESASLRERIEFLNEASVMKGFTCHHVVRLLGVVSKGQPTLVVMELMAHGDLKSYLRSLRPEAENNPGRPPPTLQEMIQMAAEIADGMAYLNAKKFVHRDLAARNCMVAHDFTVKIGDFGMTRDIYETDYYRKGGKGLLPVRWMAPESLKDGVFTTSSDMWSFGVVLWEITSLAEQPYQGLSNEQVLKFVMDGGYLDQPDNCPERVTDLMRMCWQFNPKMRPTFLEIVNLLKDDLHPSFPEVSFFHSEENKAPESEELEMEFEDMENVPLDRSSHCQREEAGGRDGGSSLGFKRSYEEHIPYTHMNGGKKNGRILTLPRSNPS
Chain of Tyrosine-protein kinase Fyn (Homo sapiens) (P06241 2-537 limits assumed): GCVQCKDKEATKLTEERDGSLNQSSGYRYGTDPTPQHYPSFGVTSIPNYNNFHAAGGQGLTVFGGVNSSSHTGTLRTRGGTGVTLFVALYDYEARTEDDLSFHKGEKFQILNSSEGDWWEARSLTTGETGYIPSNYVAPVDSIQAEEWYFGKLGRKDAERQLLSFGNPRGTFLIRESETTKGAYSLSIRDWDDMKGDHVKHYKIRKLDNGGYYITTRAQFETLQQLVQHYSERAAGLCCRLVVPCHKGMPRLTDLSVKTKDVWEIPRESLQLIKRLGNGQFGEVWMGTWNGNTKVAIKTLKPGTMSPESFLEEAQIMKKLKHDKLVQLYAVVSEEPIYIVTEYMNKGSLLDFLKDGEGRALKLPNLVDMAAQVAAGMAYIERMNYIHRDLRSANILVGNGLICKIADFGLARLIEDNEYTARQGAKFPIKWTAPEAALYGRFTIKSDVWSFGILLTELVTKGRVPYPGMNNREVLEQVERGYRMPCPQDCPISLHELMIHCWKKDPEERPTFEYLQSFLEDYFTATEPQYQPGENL
Chain of Macrophage colony-stimulating factor 1 receptor (Homo sapiens) (P07333 whole entry): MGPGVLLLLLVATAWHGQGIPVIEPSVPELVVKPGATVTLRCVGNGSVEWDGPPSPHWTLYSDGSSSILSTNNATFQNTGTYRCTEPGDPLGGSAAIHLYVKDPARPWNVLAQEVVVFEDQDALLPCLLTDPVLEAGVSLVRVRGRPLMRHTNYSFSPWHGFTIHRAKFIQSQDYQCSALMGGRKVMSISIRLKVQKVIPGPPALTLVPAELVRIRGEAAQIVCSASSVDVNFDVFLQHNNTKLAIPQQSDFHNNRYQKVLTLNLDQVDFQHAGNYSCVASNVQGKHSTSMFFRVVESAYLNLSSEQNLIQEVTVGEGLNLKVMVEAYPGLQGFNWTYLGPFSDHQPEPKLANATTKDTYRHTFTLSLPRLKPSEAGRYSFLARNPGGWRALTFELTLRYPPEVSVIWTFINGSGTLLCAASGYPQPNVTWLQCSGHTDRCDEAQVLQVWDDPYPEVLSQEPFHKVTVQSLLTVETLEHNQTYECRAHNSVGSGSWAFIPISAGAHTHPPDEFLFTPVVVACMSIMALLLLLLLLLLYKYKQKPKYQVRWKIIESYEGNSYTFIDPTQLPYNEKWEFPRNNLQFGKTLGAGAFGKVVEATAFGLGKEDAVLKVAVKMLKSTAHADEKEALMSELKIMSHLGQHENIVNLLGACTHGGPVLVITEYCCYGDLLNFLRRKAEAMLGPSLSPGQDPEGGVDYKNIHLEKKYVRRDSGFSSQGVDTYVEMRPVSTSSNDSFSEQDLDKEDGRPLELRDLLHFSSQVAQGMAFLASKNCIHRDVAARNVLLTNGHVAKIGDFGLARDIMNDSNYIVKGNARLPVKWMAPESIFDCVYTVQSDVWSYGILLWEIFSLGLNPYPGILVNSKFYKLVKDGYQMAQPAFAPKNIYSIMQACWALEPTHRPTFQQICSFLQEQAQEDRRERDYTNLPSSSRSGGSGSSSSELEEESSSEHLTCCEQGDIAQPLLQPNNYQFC
Chain of Insulin receptor-related protein (Homo sapiens) (P14616 27-742 limits assumed): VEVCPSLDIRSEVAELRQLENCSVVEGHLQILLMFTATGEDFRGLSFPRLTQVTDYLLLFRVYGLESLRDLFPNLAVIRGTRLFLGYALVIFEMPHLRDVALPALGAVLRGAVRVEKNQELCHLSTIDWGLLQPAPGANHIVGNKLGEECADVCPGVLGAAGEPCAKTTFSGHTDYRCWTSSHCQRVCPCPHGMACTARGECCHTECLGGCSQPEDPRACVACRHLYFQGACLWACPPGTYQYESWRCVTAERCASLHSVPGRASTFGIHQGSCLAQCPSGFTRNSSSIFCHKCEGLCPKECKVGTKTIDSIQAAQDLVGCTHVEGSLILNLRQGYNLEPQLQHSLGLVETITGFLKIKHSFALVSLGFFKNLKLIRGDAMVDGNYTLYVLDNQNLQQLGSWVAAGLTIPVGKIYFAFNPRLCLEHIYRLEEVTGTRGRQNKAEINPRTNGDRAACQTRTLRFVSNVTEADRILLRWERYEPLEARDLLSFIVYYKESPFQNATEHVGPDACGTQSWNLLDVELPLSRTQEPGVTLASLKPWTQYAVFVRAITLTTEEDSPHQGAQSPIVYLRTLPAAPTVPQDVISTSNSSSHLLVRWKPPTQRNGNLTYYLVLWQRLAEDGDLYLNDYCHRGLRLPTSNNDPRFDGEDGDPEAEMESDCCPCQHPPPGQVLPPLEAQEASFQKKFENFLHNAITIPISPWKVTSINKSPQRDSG
Chain of Insulin receptor-related protein (Homo sapiens) (P14616 747-1297 limits assumed): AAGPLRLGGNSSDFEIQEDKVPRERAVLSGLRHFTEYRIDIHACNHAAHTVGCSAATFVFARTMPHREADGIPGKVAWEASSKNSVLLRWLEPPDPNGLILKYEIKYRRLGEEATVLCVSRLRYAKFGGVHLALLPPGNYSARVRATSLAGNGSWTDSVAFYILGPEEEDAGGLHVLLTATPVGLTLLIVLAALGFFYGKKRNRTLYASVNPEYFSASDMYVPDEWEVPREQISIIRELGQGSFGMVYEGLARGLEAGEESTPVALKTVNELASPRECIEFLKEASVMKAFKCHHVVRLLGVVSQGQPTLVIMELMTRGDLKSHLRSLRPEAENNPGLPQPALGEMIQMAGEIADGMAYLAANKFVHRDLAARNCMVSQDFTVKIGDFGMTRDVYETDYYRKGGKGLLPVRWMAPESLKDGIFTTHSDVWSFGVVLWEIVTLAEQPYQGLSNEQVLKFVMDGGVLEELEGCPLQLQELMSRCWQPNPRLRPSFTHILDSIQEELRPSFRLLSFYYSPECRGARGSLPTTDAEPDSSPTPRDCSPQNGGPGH

Consider `CN(C)C(=O)O[C@H]1CN[C@H](C#Cc2cc3ncnc(Nc4ccc(OCc5cccc(F)c5)c(Cl)c4)c3s2)C1`, for which the inhibition in [1] was -1.84%; in experiment [2], 2.9%; in experiment [3], 2.92%; in experiment [4], 4.75%; in experiment [5], 4.09%; in experiment [6], 2.38%. The inhibition in experiment [7] was 1.19%; in experiment [8], 10.5%; in experiment [9] it was 3.36%; in [10], -0.77%; in experiment [11], 1.7%; in experiment [12] it was 4.49%. Besides, the inhibition is 10.5% in [13]; 3.22% in experiment [14]; 2.88% in experiment [15]; 4.02% in experiment [16]; 3.06% in experiment [17]; 0.79% in [18]. The inhibition amounted to 1.4% in [19] and 1.49% in [20].

Turning to `ON=C1CCc2cc(-c3nc(C4CCNCC4)[nH]c3-c3ccncc3)ccc21`, the inhibition in experiment [1] was 1.01%; in experiment [2] it was 1.85%; in [3] it was 0.96%; in experiment [4], 3.99%; in experiment [5], 2.96%; in experiment [6], -0.02%. Besides, the inhibition in experiment [7] was 0.4%; in experiment [8] it was 2.19%; in experiment [9] it was 0.63%; in experiment [10], 2.09%; in experiment [11] it was 0.87%; in experiment [12], 0.2%. For the same compound, the inhibition in experiment [13] was 4.24%; in experiment [14], -1.78%; in [15], -0.56%; in [16] it was 1.61%; in experiment [17], -0.75%; in experiment [18], -1.51%. Also, the inhibition in experiment [19] was -0.82%; in experiment [20], 0.74%.

Turning to `N#Cc1c(NC(=O)c2ccccc2F)sc2c1CCCC2`, the inhibition was 1.33% in experiment [1]; -2.61% in experiment [2]; 0.29% in experiment [3]; 1.48% in experiment [4]; -1.19% in experiment [5]; -2.53% in experiment [6]. In addition, the inhibition is 0.3% in experiment [7]; -4.22% in experiment [8]; -1.66% in [9]; 1.38% in [10]; 3.17% in [11]; -1.54% in experiment [12]. Besides, the inhibition in experiment [13] is 0.95%; in experiment [14], -4.1%; in [15] it was 0.01%; in [16], 1.34%; in experiment [17], -1.12%; in [18], -1.06%. Besides, the inhibition in [19] is -1.27%; in experiment [20], -1%.
